For orientation: inhibition means the change of the read-out against control, counted positive when it falls.

For 34 compounds, inhibition results are on record in ChEMBL document CHEMBL3433997, “St. Jude Leishmania screening dataset” (2016).

What all share (format): functional
The target of test [1] is Solute carrier family 2, facilitated glucose transporter member 1 (Homo sapiens) (UniProt P11166). Put plainly: ST_JUDE_LEISH: Cytotoxicity at 2uM final concentration against transgenic Leishmania Mexicana promastigotes LmGLUT1 that are glucose transport deficient and complemented with the human glucose transporter GLUT1. Activity is measured by DNA content using SYBR green in vitro.

Test [2] deals with Hexose transporter 1 (Plasmodium falciparum) (UniProt O97467). Put plainly: ST_JUDE_LEISH: Cytotoxicity at 2uM final concentration against transgenic Leishmania Mexicana promastigotes LmPfHT that are glucose transport deficient and complemented with the Plasmodium falciparum hexose transporter. Activity is measured by DNA content using SYBR green in vitro.
For test [3], the target named is Glucose transporter (Leishmania mexicana) (UniProt O61059). Put plainly: ST_JUDE_LEISH: Cytotoxicity at 2uM final concentration against transgenic Leishmania Mexicana promastigotes LmGT2 that are glucose transport deficient and complemented with the L. Mexicana glucose transporter 2. Activity is measured by DNA content using SYBR green in vitro.

Sequence of Solute carrier family 2, facilitated glucose transporter member 1 (Homo sapiens) (P11166 whole entry): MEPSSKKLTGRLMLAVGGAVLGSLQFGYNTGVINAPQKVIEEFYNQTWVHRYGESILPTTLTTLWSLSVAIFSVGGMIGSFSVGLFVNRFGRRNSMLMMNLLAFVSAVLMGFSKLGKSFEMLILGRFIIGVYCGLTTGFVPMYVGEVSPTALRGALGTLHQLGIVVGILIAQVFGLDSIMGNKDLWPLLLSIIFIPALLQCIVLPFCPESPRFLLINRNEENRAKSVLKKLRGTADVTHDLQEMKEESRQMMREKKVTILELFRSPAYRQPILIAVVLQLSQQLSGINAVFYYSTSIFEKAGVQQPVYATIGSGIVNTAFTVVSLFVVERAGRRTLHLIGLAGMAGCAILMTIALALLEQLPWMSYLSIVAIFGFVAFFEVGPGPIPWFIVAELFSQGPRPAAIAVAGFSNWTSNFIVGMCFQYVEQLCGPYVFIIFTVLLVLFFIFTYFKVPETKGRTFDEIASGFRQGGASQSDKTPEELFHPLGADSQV

`CCCCCCn1ccc2c3c(N)nc(N)nc3ccc21`: the inhibition in test [1] turned out to be 104%; in test [2], 101%; in test [3] it was 102%.
Taken in the same sequence, the figures for `CC(C)Oc1ccc2c(c1)OC(c1ccccc1)(C(F)(F)F)NC2=O` (configuration not stated) were 14.6%, 12.2% and 7.18%.
`COc1ccc(-c2csc(N(CCCN(C)C)C(=O)c3cc4c(C)nn(-c5ccccc5)c4s3)n2)cc1`: the inhibition in test [1] was 0.66%; in test [2], -0.63%; in test [3], 2.84%.
Taken in the same sequence, the figures for `Cc1cc(F)ccc1N(c1nc(-c2cc(Cl)ccc2Cl)cs1)C1CCNC1` (configuration not stated) were 8.82%, 7.41% and 4.16%.
In the same order, the values of `CCc1nnc2sc(-c3cccc(NC(=O)c4ccc(C)c([N+](=O)[O-])c4)c3)nn12` are 7.69%, 3.97% and 2.48%.
For the compound `O=C(NCCN1CCOCC1)c1ccc(CNC(=O)c2ccc(O)c(-c3ccc(Cl)c(Cl)c3)c2)cc1`, the inhibition in test [1] is 1.82%; in test [2], 2.76%; in test [3] it was 1.84%.
As for `Cc1cc(-c2ccc(NC(=O)N3CCc4cc(Br)c(N5CCN(C)CC5)cc43)cc2)cc(C)n1`, the inhibition in test [1] is 9.14%; in test [2] it was 8.41%; in test [3], 10.1%.
`O=[N+]([O-])c1cccc(CNC2CCN(Cc3ccc(Cl)c(Cl)c3)CC2)c1`: the inhibition in test [1] is 7.37%; in test [2], 4.47%; in test [3], 7.35%.
In the same order, the values of `O=c1c(Br)c(C(F)(F)F)[nH]c2ccc(Oc3ccccc3)cc12` are 2.41%, 2.75% and 2.63%.
Taken in the same sequence, the figures for `O=C(Nc1ccc(-c2ccccc2)cc1)Nc1cccc(Cn2cnc(N3CCCNCC3)cc2=O)c1` were 5.12%, 4.17% and 4.86%.
Taken in the same sequence, the figures for `COc1ccc(NC(=O)NC2CCN(CCCOc3cc(C)nc4ccccc34)CC2)cc1OC` were 0.88%, 1.97% and -3.5%.
As to `CCCCN(CCCC)CCCCNc1c2ccccc2nc2ccccc12`, the figures for the inhibition in test [1], in test [2] and in test [3] were 26%, 31.3% and 12.3%, respectively.
In the same order, the values of `Cc1c(Cn2nc(Cl)c(N3CCNCC3)cc2=O)cccc1NC(=O)Nc1ccc(-c2ccccc2)cc1` are -2.62%, -2.29% and -0.03%.
Taken in the same sequence, the figures for `Cc1cccc(OCC2CCN(c3ncc(C(=O)NC4CC4)cc3Cl)CC2)c1` were 0.26%, 5.86% and 2.26%.
In the same order, the values of `CN(C)CCN(C)Cc1ccc(-c2ccc3c(Nc4ccc(Cl)cc4F)ccnc3c2)o1` are 1.16%, 2.08% and 2.79%.
Consider `N#Cc1cncc(-c2nc3c(N4CCN(c5cnccn5)CC4)cccc3n2CCNCc2ccccc2)c1`, for which the inhibition in test [1] was 2.77%; in test [2], 1.47%; in test [3], -3.33%.
Taken in the same sequence, the figures for `COc1ccc(OC)c(NC(=O)c2c(-c3c(F)cccc3Cl)noc2C)c1` were 5.12%, 3.64% and 2.52%.
Taken in the same sequence, the figures for `CCCCc1cc(=O)oc2cc(C)cc(OCc3ccccc3F)c12` were -0.28%, 1.33% and 1.06%.
Taken in the same sequence, the figures for `CC(C)C(=O)NC(c1ccc(N(C)C)cc1)c1cc(Cl)c2cccnc2c1O` (configuration not stated) were 3.89%, 4.2% and 1.29%.
For `CC(C)NCc1cccc(-c2cccc(NC(=O)c3cccc(Cl)c3)c2)c1`, the inhibition in test [1] is -0.03%; in test [2], 0.9%; in test [3] it was 4.05%.
For `c1ccc(-c2nnc(-c3ccccn3)nc2NC2CCCCC2)cc1`, the values for the inhibition in test [1], in test [2] and in test [3] were 80%, 79.8% and 71.2%, respectively.
Taken in the same sequence, the figures for `c1ccc2c(c1)CN(Cc1ccsc1)CC1(CCN(Cc3c[nH]c4cnccc34)CC1)O2` were 4.5%, 3.19% and 6.86%.
In the same order, the values of `NC(=O)C1CCN(Cc2cccc(-c3cccc(-c4nc5cc(C(F)(F)F)ccc5[nH]4)c3)c2)CC1` are 13.1%, 11.4% and 10.3%.
In the same order, the values of `O=C1Nc2cccc3c2C1(CCCN1CCC(c2c[nH]c4cc(C(F)(F)F)ccc24)CC1)CCC3` (configuration not stated) are -0.49%, -2.03% and -0.71%.
Consider `CC(C)C[C@H](NC(=O)c1ccc(F)cc1)C(=O)N[C@H](/C=N/NC(=O)c1ccccc1)CCc1ccccc1`, for which the inhibition turned out to be 4.79% in test [1], 6.16% in test [2] and 3.91% in test [3].
Taken in the same sequence, the figures for `COc1cc(C(F)(F)F)c2cc(CNCCCNc3nc4ccccc4[nH]3)[nH]c2c1` were 1.29%, 2.11% and 2.95%.
In the same order, the values of `CC(C)NCc1cc(Nc2ccnc3cc(Cl)ccc23)ccc1O` are 0.05%, 1.48% and 1.69%.
In the same order, the values of `Fc1ccc(C(OCC2CCCN(Cc3cccc4cccnc34)C2)c2ccc(F)cc2)cc1` (configuration not stated) are 2.49%, 0.62% and -2.6%.
`CN1CCN(CCCN(Cc2csc(-c3ccc(CNCc4ccccc4)cc3)n2)S(=O)(=O)c2cccc3cccnc23)CC1`: the inhibition in test [1] came out at 0.74%; in test [2] it was 5.92%; in test [3] it was 4.06%.
In the same order, the values of `Cc1[nH]c(C)c(-c2ccc(-c3ccccc3C(F)(F)F)nc2)c(=O)c1Br` are 2.64%, 3.67% and 0.55%.
Taken in the same sequence, the figures for `CCOc1cc(Cl)c(C(C)NC(=O)c2ccccc2)cc1OCC` (configuration not stated) were 1.69%, 3.65% and 3.01%.
In the same order, the values of `COc1cc2nc(C)nc(Nc3ccc(Cc4ccccc4)cc3)c2cc1OC` are 4.72%, 5.93% and 3.99%.
As for `COc1cc(OC)cc(C(=O)Nc2cccc(-c3cn4ccc(C)cc4n3)c2)c1`, the inhibition came to 6.3% in test [1], 2.27% in test [2] and 5.98% in test [3].
In the same order, the values of `CCCN1CCN(c2ccccc2NS(=O)(=O)c2ccc(C(=O)Nc3ccc(Cl)cc3)cc2)CC1` are 2.67%, 3.32% and -1.54%.
